GDH-TPI inh: inhibits GDH-TPI coupling enzymes, artifact for Mtb FBA screen; inhibition, % at 4.8 µM; 360,000 tested, 1.2% active; AID 588335; GDH-TPI coupled enzyme counterscreen, NADH absorbance;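 also: 0% = DMSO wells and 100% = wells lacking the enzyme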
CCHFV vOTU inh: blocks the CCHF virus ovarian tumor domain protease; CCHFV vOTU protease, Pep-AMC fluorescence; inhibition, % at 11.5 µM; 370,000 tested, 0.55% active; AID 651958; also: 0% = vehicle wells with enzyme and 100% = no enzyme wells
RecA intein inh: inhibitors of M. tuberculosis RecA intein splicing; cell-free RecA intein splicing, fluorescence; 290,000 tested, 0.75% active; AID 2221; P9WHJ3; inhibition, % (concentration not given with the values); in the data active = inhibition above about 30%;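 also: 0% = vehicle wells and 100% = reference inhibitor control wells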
Target sequence (P9WHJ3 whole entry, looked up): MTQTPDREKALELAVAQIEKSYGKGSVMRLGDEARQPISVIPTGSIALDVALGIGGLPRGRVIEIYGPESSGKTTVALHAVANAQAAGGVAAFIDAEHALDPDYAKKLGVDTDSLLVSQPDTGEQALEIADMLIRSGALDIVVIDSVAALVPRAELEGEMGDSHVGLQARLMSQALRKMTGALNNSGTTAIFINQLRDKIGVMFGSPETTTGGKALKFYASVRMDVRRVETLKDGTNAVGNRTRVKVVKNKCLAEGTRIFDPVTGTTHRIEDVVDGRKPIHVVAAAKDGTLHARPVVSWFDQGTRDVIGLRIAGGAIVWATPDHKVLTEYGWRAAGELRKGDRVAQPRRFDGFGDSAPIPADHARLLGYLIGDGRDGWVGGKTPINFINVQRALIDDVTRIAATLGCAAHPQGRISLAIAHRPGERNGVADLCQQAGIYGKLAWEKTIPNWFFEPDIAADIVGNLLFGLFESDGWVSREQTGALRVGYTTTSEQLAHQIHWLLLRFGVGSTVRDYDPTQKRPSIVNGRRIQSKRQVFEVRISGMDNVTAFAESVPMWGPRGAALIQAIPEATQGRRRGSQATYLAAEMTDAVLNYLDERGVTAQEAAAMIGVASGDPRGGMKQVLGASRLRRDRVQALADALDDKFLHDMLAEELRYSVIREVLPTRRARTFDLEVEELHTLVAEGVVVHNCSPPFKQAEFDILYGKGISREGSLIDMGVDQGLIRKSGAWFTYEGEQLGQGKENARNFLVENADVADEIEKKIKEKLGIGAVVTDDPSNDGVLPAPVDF
FBA Mtb inh: inhibits M. tuberculosis FBA enzyme. 360,000 tested, 2.3% active. purified M. tuberculosis FBA, fluorescence read-out. inhibition, % at 1 µM. P9WQA3; in the data active = inhibition above about 27%;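 also: 0% = vehicle and 100% = reference inhibitor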
Active calls of the source: *; i = inactive; . = no result shown; + = active, no number. Most compounds without a hit are left out; they make up all but 4.2% or so of the library. Rule as the data show it, unless noted: active = inhibition above about 30%; inactive = the rest.

SMILES	GDH-TPI inh	CCHFV vOTU inh	RecA intein inh	FBA Mtb inh
CCc1ccc(NC(=O)C(C)OC(=O)c2cc(=O)[nH]c3ccc(S(=O)(=O)Nc4ccc(F)cc4)cc23)cc1 (centres undefined)	7.3	-11.8	-1.8	-0.7
CN(C)S(=O)(=O)c1cccc(NC(=S)N/N=C/c2ccc(O)c(O)c2O)c1	32.1*	-8.0	7.7	-4.6
COc1ccc(/C=N/NC(=O)c2cc(-c3ccc(C)cc3C)nc3ccccc23)cc1COC(C)=O	34.7*	-1.9	0.5	5.0
C/C(=N\NC(=O)c1ccc(NS(=O)(=O)c2cccs2)cc1)c1cccs1	22.4	17.9	1.3	0.3
C=CCN1C(=O)[C@@H](CC(=O)N2CCCCC2)[C@]2(C(=O)OCC)CCCCC/C=C/12	.	-1.9	.	.
Cc1ccc2nc(-c3ccc(NC(=O)c4ccco4)cc3)[nH]c2c1	54.3*	.	0.2	1.0
COCCCNc1ccnc2c(Cl)cccc12	-6.8	11.8	-1.0	4.5
CCOC(=O)CN1N=C(/C=C/c2ccc(OCC)cc2)CCC1=O	34.3*	10.8	-0.8	-5.6
Cc1ccc(F)c(S(=O)(=O)NC(=O)C2(C)CCN2C(=O)CC2CCCCC2)c1 (centres undefined)	1.8	-1.6	.	7.8
CN(C)/C=C1/N=C(c2ccccc2)OC1=O	52.2*	20.5	3.8	0.0
Cc1cc(C)n2cc(CSc3nnc(-c4ccccc4)c(-c4ccccc4)n3)nc2n1	-3.4	-8.8	.	0.3
COc1ccc(/C=C\C(=O)NCC(=O)N/N=C/c2ccc(O)cc2O)cc1	67.5*	-7.8	-1.4	5.5
O=C(Nc1nnc(-c2cccnc2)s1)c1cccs1	41.6*	15.7	1.2	2.7
CCN(CC)c1ccc(C(=O)N/N=C(\C)c2ccc(OC)c(OC)c2)cc1	32.0*	20.0	-3.3	-2.3
CC(Oc1ccc2c3c(c(=O)oc2c1)CCCC3)C(=O)NCCCn1ccnc1 (centres undefined)	16.2	1.4	2.9	24.6
CCCN(C)C1CN(Cc2cn(Cc3cccc(Cl)c3)nn2)S(=O)(=O)C1 (centres undefined)	.	6.8	.	.
Cc1nc2nc(N)nc(OCc3ccccc3)c2nc1C	7.4	-268.1	-38.2	161.2*
COc1cc2c(cc1OC)C(C)=NCC2	0.0	-246.2	-0.8	+
COc1ccc(C2=NN(c3ccc(C=O)cc3)C(c3ccccc3)C2)cc1 (centres undefined)	.	.	-70.4	.
CCN1CCN(c2ncc(C(=O)Nc3ccccc3C(=O)OC)c3ccccc23)CC1	31.2*	4.7	2.5	8.9
Oc1ccccc1C1=NN(c2ccccc2)C(c2ccc(F)cc2)C1 (centres undefined)	0.7	4.2	-10.8	1.4
O=C(C[n+]1cc(-c2ccc(Cl)cc2)n2c1CCCCC2)c1ccccc1	-0.8	-9.7	0.4	1.1
COc1ccccc1/C=C/C=N/n1c(-c2n[nH]c3c2CCC3)n[nH]c1=S	33.2*	6.8	.	5.5
O=C(O)CCC(=O)c1ccc(C2CCCCCC2)cc1	.	10.6	.	-2.6
O=C(Nc1ccc(/C=C/c2nc3ccccc3o2)cc1)c1cccc(C(F)(F)F)c1	35.6*	6.6	0.7	4.3
SMILES	GDH-TPI inh	CCHFV vOTU inh	RecA intein inh	FBA Mtb inh
Cc1cccc(COC[C@H](CC(C)C)N2CCN(C(=O)c3ccc(C(F)(F)F)cc3)CCC2=O)c1	.	20.9	.	.
O=C(c1nc2nc(-c3cccs3)cc(C(F)(F)F)n2n1)N1CCN(Cc2ccccc2)CC1	21.9	-129.8	-10.0	144.8*
Nc1c(C(=O)Nc2ccccc2)c2nc3ccccc3nc2n1-c1ccc(O)cc1	29.6	4.1	0.2	-0.5
Cc1ccnc(Nc2cccnc2)n1	.	8.1	.	-1.8
COc1cc(OC)cc(C(=O)NCC2CCCO2)c1 (centres undefined)	-4.1	-1.6	2.4	-0.8
C=CCn1c(SCC(=O)Nc2ccccc2-c2ccccc2)nnc1-c1ccc(Cl)cc1	.	19.6	.	.
COCCNc1cnn(-c2ccccc2)c(=O)c1Cl	2.6	1.9	-1.2	2.1
Cc1ccc(S(=O)(=O)NCC(=O)Nc2cccnc2)cc1C	0.9	-2.1	.	-2.1
Cc1cc([N+](=O)[O-])nn1CC(=O)N/N=C/c1ccc(O)cc1O	25.2	-3.4	-5.8	-2.8
CCCc1cc(=O)oc2c(CN3CCCC3)c(O)c(Cl)cc12	22.2	-305.9	-135.5	+
COc1ccc2c(c1)c(=O)oc1cc(OC(C(=O)O)c3ccccc3)ccc12 (centres undefined)	14.7	-258.0	-3.0	+
O=C(O)c1ccc(-c2nc3ccccc3[nH]2)cc1	5.0	-59.2	12.4	+
CC[C@@H](NS(=O)(=O)c1ccc(C)cc1)C(=O)Oc1ccc2c3c(c(=O)oc2c1)CCC3	4.4	-309.7	28.2	+
COC(=O)c1ccc(C(=O)OC)c(NC(=S)N2CCOCC2)c1	-1.9	-56.6	-1.9	26.3
COc1cccc(-c2cc(C(F)(F)F)n3ncc(C(=O)O)c3n2)c1	13.7	2.5	-1.8	1.5
CNc1cncc(-c2cccc(C(=O)N(C)C)c2)n1	19.0	-349.3	.	+

Bioassay records: PubChem, several laboratories
